# Sampled rows, rich in hits. Any-hit rate of the full collection: about 3.1%.
# TRb-SRC2 inh = inhibitors of human thyroid hormone receptor beta-SRC2 interaction; TRbeta-SRC2 peptide binding, fluorescence polarization; receptor liganded with 1 µM T3; Potency, µM (titrated, usually from 106 µM), inactives show at the highest dose activity change, negative = inhibition, usual class: inhibitors; 280,000 tested, 0.065% active;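 note: plate controls were bound peptide for no effect and peptide without receptor for full effect; nearly all actives have a fitted effect of over 50% in size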
# Target sequence (P10828 whole entry, looked up): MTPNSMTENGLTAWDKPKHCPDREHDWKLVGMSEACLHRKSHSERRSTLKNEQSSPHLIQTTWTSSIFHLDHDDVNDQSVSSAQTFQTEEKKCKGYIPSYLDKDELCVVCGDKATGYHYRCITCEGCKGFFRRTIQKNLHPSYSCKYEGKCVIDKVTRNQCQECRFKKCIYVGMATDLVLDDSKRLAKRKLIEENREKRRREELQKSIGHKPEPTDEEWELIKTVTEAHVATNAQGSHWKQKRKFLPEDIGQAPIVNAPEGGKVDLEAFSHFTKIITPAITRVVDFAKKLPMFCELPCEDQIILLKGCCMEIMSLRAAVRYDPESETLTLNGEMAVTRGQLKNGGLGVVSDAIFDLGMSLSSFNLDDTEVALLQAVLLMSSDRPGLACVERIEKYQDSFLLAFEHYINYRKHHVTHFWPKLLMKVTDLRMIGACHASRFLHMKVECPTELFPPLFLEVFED
#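 Assay buffer: 20 mM Tris-HCl, 100 mM NaCl, 10% glycerol, 1 mM EDTA, 0.01% NP-40, 1 mM DTT, 1 uM T3, 5% DMSO; TRb LBD 0.6 uM, Texas Red SRC2 20 nM; FP after 5 hr.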
# Tau fluor cs = counter-screen for tau fibril formation inhibitors; tau K18 P301L Alexa594 fluorescence, heparin fibrillization; Potency, µM (top dose mostly 57.7 µM), for the others: at the highest dose activity change, negative = decrease; 280,000 tested, 0.93% active; AID 1463; note: nearly all actives have a fitted effect of over 55% in size
#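 Human tau K18 P301L (15 uM unlabeled, 0.24 uM Alexa 594-labeled) in 100 mM sodium acetate pH 7 with 20 uM heparin, 6 hr at 37 C. ThT 30 uM added, 1 hr ambient; Alexa 594 FP and total fluorescence read at 555/632 nm.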
# TexasRed fluor = alters Texas Red total fluorescence, flagging assay interference; TRb/SRC2 Texas Red total fluorescence interference; Potency, µM (top dose mostly 106 µM), without a hit: top-dose fluorescence change, negative = quenching; 280,000 tested, 0.29% active; active = well fitted curve in either direction with a large enough effect; inconclusive = small, poorly fitted or top-dose-only effect
#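 Human TRβ ligand-binding domain (0.6 uM) and Texas Red SRC2 peptide (20 nM) in Tris buffer with 1 uM T3 and 5% DMSO were incubated with pinned compound for 5 hr at ambient temperature. Total fluorescence was computed as S + 2P (555/632 nm).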
# Tau fibril ThT = inhibitors of human tau fibril formation, thioflavin T binding; recombinant tau K18 P301L (four-repeat tau fragment), heparin-induced fibrillization, ThT fluorescence; Potency, µM (series often up to 57.4 µM), for inactives: at the highest dose activity, negative = inhibition, most hits filed as inhibitors; 270,000 tested, 2.1% active; AID 1460; note: nearly all actives have a fitted effect of over 55% in size
# Target sequence (P10636 561-689 P618L limits assumed): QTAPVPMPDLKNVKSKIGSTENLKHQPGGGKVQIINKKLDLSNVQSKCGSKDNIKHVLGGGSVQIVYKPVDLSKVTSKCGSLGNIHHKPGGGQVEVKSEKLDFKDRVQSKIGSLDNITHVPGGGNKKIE
#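 Recombinant human tau K18 fragment […] carrying P301L, 15 uM unlabeled plus 0.24 uM Alexa 594-labeled, was fibrillized with 20 uM heparin in 100 mM sodium acetate pH 7 for 6 hr at 37 C; 30 uM ThT fluorescence read after 1 hr.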
# Tau FP inhib = blocks human tau fibril formation measured by polarization; AID 1468; Potency, µM (highest dose often 57.7 µM), for inactives: top-dose activity, negative = inhibition, actives largely listed as inhibitors; K18 P301L tau heparin fibrillization, Alexa594 FP, 6 h; 280,000 tested, 0.39% active; note: nearly all actives have a fitted effect of over 55% in size
#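 Compound effects on tau fibrillization are measured by Alexa 594 fluorescence polarization (ex 555, em 632 nm). K18 P301L tau is used at 15 uM with 0.24 uM labeled tracer, and 20 uM heparin induces aggregation over 6 hr at 37 C.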
# The depositor's hits bear a star; ? = inconclusive; nt = not tested or not shown; [ ] = another dose, or the depositor's remark. Unless noted, calls come from the whole dose curve; as a rule, active = well fitted curve in the direction sought with a large enough effect; inconclusive = small, poorly fitted or top-dose-only effect, or another doubt; inactive = no such curve, though single readings can be large; an effect the other way counts as inactive or inconclusive. Unless noted, % is set by controls: 0 for no effect and ±100 for the full control effect; potency is the fitted concentration of half-maximal effect.
SMILES,TRb-SRC2 inh,Tau fluor cs,TexasRed fluor,Tau fibril ThT,Tau FP inhib
CC(C)[C@@H](OCc1ccccc1)[C@H](C)/C=N\O[C@@H](C)c1cn([C@@H]2COC[C@@H]2O)nn1,-1.1%[11.2 µM],-2.6%[11.6 µM],-5.5%[11.2 µM],-2.7%[11.5 µM],-3.6%[11.6 µM]
N#C/C(=N/Nc1ccc([N+](=O)[O-])cc1)C(=N)N1CCCCC1,1.2%,-28.9%,-3.5%,10µM*,0.2%
O=[N+]([O-])c1ccc(Cl)c(-c2ccc(/C=N/c3c(-c4ccco4)nc4ccccn34)o2)c1,0.5%,-9.0%,3.2%,?,2.4%
CCc1ccc(NC(=O)CSC2=Nc3ccccc3C3=NC(CC(=O)NCc4ccc5c(c4)OCO5)C(=O)N23)cc1 (stereo unspecified),-4.9%,-8.3%,-3.2%,4.0%,?
Cc1ccc(Cl)cc1NC(=O)N1CCC2(CC1)Oc1ccccc1C(=O)N2Cc1ccccc1F,-5.1%,-22.8%,35.5µM*[quencher],-10.7%,-5.0%
O=C(CCCc1ccccc1)N1CCN(c2ccc([N+](=O)[O-])cc2)CC1,8.5%,-20.0%,-1.2%,2.24µM*,-4.5%
Cc1cc(=O)n2[nH]c(N)c(N=Nc3ccccc3)c2n1,-1.7%,-0.4%,-4.7%,?,7.1%
O=C(Nc1ccc2c(c1)OCCO2)c1cccc2nc3ccccc3nc12,-6.7%,?,-6.3%,4.47µM*,4.8%
O=C(/C=C/c1cccc([N+](=O)[O-])c1)Nc1cccc(NC(=O)c2cccs2)c1,-2.6%,12.6µM*[quencher],-6.5%,?,?
COc1ccc(/C=C\c2onc(C)c2S(=O)(=O)N2CCC(C(=O)Nc3cccc(C)c3C)CC2)cc1,0.4%,-8.3%,0.4%,7.3%,?
Cc1cc2c(n1-c1ccc(C(=O)NCc3ccc(OC(C)C)cc3)cc1)CCCC2,1.5%,-10.6%,?,-16.4%,-4.5%
COc1ccc(N2C(=O)C3CC(C)=C(C)CC3C2=O)c(OC)c1 (stereo unspecified),13.0%,-13.4%,-0.2%,-5.7%,-9.6%
N#Cc1cc(O)c(-n2nnc3ccccc32)cc1C#N,-8.0%,-3.2%,-2.1%,-9.4%,-1.1%
N#CC1=C(S)N(c2ccccc2)C(c2ccc(-c3cccc(Cl)c3)o2)NC1=O (stereo unspecified),0.2%,-27.8%,0.6%,22.4µM*,?
O=C(Nc1nc(-c2ccccc2)cs1)c1cccc([N+](=O)[O-])c1,-4.8%,15.8µM*[quencher],-4.3%,?,14.0%
COc1ccc(CNc2ncnc3c2[nH]c2ccccc23)cc1,-6.8%,20µM*[quencher],-0.9%,?,-0.5%
CCOC(=O)C1=C(C)N(c2ccc(OCC)cc2)C(=O)/C1=C\c1ccco1,-0.4%,-21.9%,-0.6%,14.1µM*,?
COC(=O)c1ccc(Nc2ncnc3c2nc2n3CCCC2)cc1,-16.8%,9.0%,17.8µM*[quencher],-11.9%,2.2%
CNc1nc2c(Cl)cc(Cl)cc2s1,-0.5%,-8.9%,-2.6%,-9.8%,-6.8%
COC/C=C/C1=CC2=CC(=O)C(C)(OC(=O)C3CCCC3)C(=O)C2=CO1 (stereo unspecified),4.7%,?,-2.1%,25.1µM*,10µM*
Cc1cc(-c2ccccc2)nc(-c2ccccc2)c1C,-0.3%,-24.8%,-6.2%,3.16µM*,11.8%
Cc1cc(C)cc(N=Cc2ccc([N+](=O)[O-])s2)c1,1.4%,-18.9%,0.0%,?,-8.3%
COCc1[nH]nc2c1C(c1ccc(OC)c(OC)c1)C(C#N)=C(N)O2 (stereo unspecified),-11.0%,-3.4%,-0.4%,-7.2%,-3.8%
N#CC1=C(N)n2c(s/c(=C\c3ccco3)c2=O)=C(C#N)C1c1ccco1 (stereo unspecified),-24.4%,-27.2%,?,20µM*,?
CCN1CCN(Cc2ccc(NC(=O)c3cc(NC(=O)c4cc(-c5ccc(OC)cc5)n[nH]4)cc(OC)c3)cc2C(F)(F)F)CC1,4.3%,?,0.3%,?,28.2µM*
SMILES,TRb-SRC2 inh,Tau fluor cs,TexasRed fluor,Tau fibril ThT,Tau FP inhib
CN1C(=O)C(Cl)(Cl)C(=O)c2ccccc21,-3.1%,-19.6%,-2.7%,3.98µM*,7.08µM*
Oc1[nH]c2ccccc2c1N=NC(=S)NCCc1ccccc1,-7.8%,12.6µM*[quencher],-5.1%,14.1µM*,?
NC1=CC(=O)c2cccc3cccc1c23,0.0%,?,-2.0%,11.2µM*,?
CCCCN(C)CCNC(=O)c1cc2c(=O)n(C)c3ccccc3c2n1C,-3.8%,-5.3%,-2.4%,5.9%,0.2%
CCc1nnc(SC(CC)C(=O)Nc2ccc(OC)c(Cl)c2)c2cc3occc3n12 (stereo unspecified),-4.2%,-7.1%,-2.6%,-3.0%,6.9%
O=C1CC(Nc2ccc(N3CCOCC3)cc2)C(=O)N1c1ccccc1F (stereo unspecified),-1.8%,-27.4%,-1.1%,14.1µM*,-5.4%
Cc1ccc(NC(=O)Cn2c(=O)n(-c3ccc(C)cc3)c(=O)c3ccc(C(=O)NCc4ccccc4Cl)cc32)cc1,1.8%,-19.6%,-1.6%,?,-18.5%
CC(C)(C)c1ccc(C(=O)NC2=NC(c3cccc(F)c3)CC(=O)N2)cc1 (stereo unspecified),-7.0%,-8.3%,5.0%,8.5%,-15.9%
Oc1ccc(/C=N/N=C(c2ccccc2)c2ccccc2)c(O)c1O,2.1%,12.6µM*[quencher],-13.3%,8.91µM*,?
CCn1c2ccccc2c2cc(NC(=O)COC(=O)c3cc(Cl)c(N)cc3OC)ccc21,-5.0%,10µM*[quencher],-8.4%,?,3.5%
CC(C)c1ccc(NS(=O)(=O)c2ccc3nc(-c4ccccc4)[nH]c3c2)cc1,7.4%,?,0.9%,?,10µM*
CCOC(=O)CSc1nc2c(sc3ccccc32)c(=O)n1CCO,3.6%,0.6%,-1.2%,10.2%,0.3%
CC1(C)CC(=O)C=C(NC2=CC3OC(c4ccccc4)OCC3OC2=O)C1 (stereo unspecified),-10.4%,-6.5%,0.0%,17.8µM*,?
Cc1ccc(-n2c(C)cc(C(=O)C(=O)Nc3ccccc3)c2C)c(C)c1,-6.7%,-10.4%,-0.7%,-1.7%,-5.5%
O=C(CNS(=O)(=O)c1cccs1)N1CCN(c2cccc(C(F)(F)F)c2)CC1,0.5%,-21.2%,-3.1%,-11.2%,6.5%
CCOc1ccc(NC(=O)Cn2c(=O)n(Cc3ccc(C(=O)NCc4ccc5c(c4)OCO5)cc3)c(=O)c3ccccc32)cc1,-4.4%,-20.8%,-0.4%,-3.4%,28.2µM*
COc1cc(SC#N)ccc1N=Cc1c(C)[nH]n(-c2ccc(C)c(C)c2)c1=O,0.6%,-19.0%,-6.3%,17.8µM*,?
Cc1ccccc1NC(=O)c1sc2nc(-c3cc4ccccc4oc3=O)[nH]c(=O)c2c1C,-4.7%,-3.1%,5.8%,0.9%,-8.1%
CC1CCN(c2nnc(-n3cccc3CNc3cccc(F)c3)s2)CC1,7.9%,?,-6.6%,?,9.9%
O=C(Nc1ccc(N2CCOCC2)cc1)c1cc2c(s1)CCCC2,1.6%,-23.1%,-1.5%,?,6.3%
Cc1cc(O)c(C(C)C)cc1N=C1CSC(=O)N1,-23.4%,?,-3.5%,?,-7.6%
